The list is not random: actives were taken first. Their share in the collection is about 1.6%.
KCNQ2 pot: potentiators of rat KCNQ2 potassium channel | O88943 | CHO-K1 KCNQ2, FluxOR thallium flux fluorescence; hits give high values | B-score at 10 µM | hit rate 0.54% among 310,000 | AID 2239;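 active means fluorescence ratio B-score at least 3 SD of library B-scores, with initial fluorescence B-score within 3 of them, cut at about 5.3 in these data; same plate scores as AID 2156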;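 further: B-score of peak minus minimum over baseline fluorescence ratio after K+ and Tl+ stimulus; positive B-score means potentiation of KCNQ2 with more thallium influx and brighter signal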
Target sequence (O88943 whole entry, looked up): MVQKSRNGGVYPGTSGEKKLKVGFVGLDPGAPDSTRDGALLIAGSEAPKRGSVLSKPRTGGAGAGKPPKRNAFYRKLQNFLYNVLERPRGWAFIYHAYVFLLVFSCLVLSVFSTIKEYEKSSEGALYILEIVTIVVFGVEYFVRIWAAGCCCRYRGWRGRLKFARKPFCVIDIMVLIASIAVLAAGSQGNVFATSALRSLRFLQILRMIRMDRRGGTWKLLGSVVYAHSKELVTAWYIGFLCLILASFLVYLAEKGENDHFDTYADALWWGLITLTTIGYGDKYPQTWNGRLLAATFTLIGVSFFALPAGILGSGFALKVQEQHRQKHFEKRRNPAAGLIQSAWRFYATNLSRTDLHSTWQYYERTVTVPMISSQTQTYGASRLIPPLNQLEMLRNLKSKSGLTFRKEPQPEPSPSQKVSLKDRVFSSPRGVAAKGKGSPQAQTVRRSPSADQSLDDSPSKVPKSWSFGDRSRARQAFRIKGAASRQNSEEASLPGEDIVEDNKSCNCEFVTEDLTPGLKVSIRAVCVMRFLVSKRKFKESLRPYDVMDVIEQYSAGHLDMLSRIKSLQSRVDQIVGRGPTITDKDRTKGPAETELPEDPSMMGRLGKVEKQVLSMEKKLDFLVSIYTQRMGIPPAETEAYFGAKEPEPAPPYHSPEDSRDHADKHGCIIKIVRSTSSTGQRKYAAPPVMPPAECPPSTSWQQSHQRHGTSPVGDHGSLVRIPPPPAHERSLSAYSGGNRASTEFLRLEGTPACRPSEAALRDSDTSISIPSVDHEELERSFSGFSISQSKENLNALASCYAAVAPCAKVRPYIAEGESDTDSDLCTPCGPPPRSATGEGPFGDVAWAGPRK
KCNQ2 inh: blocks the rat KCNQ2 potassium channel; CHO-K1 KCNQ2, FluxOR thallium flux, 20 min; hits give low values; B-score at 10 µM; O88943; AID 2156; hit rate 1.1% among 310,000;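 active means fluorescence ratio B-score at most minus 3 library SDs, with starting brightness B-score within 2 library SDs, cut at about -5.5 in these data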
Large screens that a line does not name were inactive.

Cn1c(SCc2ccccc2C#N)nc2ccccc2c1=O	none (no result: KCNQ2 pot)
COc1ccc(/C=C/C(=O)c2ccc(O)cc2)cc1COc1ccc(F)cc1	none (no result: KCNQ2 pot)
CCOc1ccc(N2C(=O)CC(N(Cc3ccco3)C(C)=O)C2=O)cc1 (centres undefined)	none (no result: KCNQ2 pot)
Cn1cnnc1SCCNS(=O)(=O)c1cccc([N+](=O)[O-])c1	none
COc1ccc2ccc(O)c(CN(C)CC(=O)Nc3ccccc3C(F)(F)F)c2c1	none (no result: KCNQ2 pot)
COc1ccc(S(=O)(=O)N(CC(=O)NCc2ccncc2)c2cc(C)cc(C)c2)cc1OC	none
Cc1nn(C)cc1C(=O)Nc1cc(Oc2ccc(Cl)cc2)cc([N+](=O)[O-])c1	none (no result: KCNQ2 pot)
O=C(CC1C(=O)N(c2ccccc2)C(=S)N1c1ccccc1)c1ccc(Br)cc1 (centres undefined)	KCNQ2 inh -6.4
CCCc1nc2c(sc3nc4c(cc32)COC(C)(C)C4)c(=O)o1	none (no result: KCNQ2 pot)
CCOC(=O)C1C(=O)C=C(c2cccs2)CC1c1ccccc1 (centres undefined)	none (no result: KCNQ2 pot)
Cc1ccc(C(C)C)c(OCC#CCN2CCOCC2)c1	none (no result: KCNQ2 pot)
COc1cc(OC)cc(C(=O)NC(C)CNc2ccc(Cl)cc2[N+](=O)[O-])c1 (centres undefined)	none (no result: KCNQ2 pot)
COc1ccc(C2=NOC(C(=O)NCc3cccnc3)C2)cc1 (centres undefined)	none
O=C(C(Cc1ccccc1)n1cccc1)N1CCN(c2cccc(Cl)c2)CC1 (centres undefined)	KCNQ2 inh -5.8
COc1ccc(NC(=O)CC2CCCC2)cc1OC	none (no result: KCNQ2 pot)
CC1CN(C(=O)CN(C)S(=O)(=O)c2ccc3ccccc3c2)CC(C)O1 (centres undefined)	none (no result: KCNQ2 pot)
CCOC(=O)c1c(-c2ccc(C)o2)csc1NC(=O)COC(=O)c1cccs1	KCNQ2 inh -6
Cc1cc2ncn(-c3ncnc4sc5c(c34)CCC(C)C5)c2cc1C (centres undefined)	KCNQ2 inh -5.88
Oc1ccc2ccccc2c1CN1CCN(c2ccccc2F)CC1	KCNQ2 pot 13
CCN(CC)c1ccc2cc(S(=O)(=O)c3ccc(Cl)cc3)c(=O)oc2c1	KCNQ2 inh -6.19
CCC(C)(C)n1nnnc1C(C(C)C)N(Cc1cccnc1)Cc1ccco1 (centres undefined)	none (no result: KCNQ2 pot)
Cc1occc1C(=O)N(C)Cc1nc(-c2ccccc2)no1	none
CCCCOc1ccc(C(=O)N/C(=C\c2cccc([N+](=O)[O-])c2)C(=O)OC(C)C)cc1	KCNQ2 inh -6.05
CCn1nc(C(=O)OCC(=O)c2ccc(F)cc2)c2ccccc2c1=O	none
CCCCc1cc(=O)oc2c(C)c(OCC(=O)N3C[C@H]4C[C@@H](C3)c3cccc(=O)n3C4)ccc12	none (no result: KCNQ2 pot)
Cc1cc2cccc(C)c2nc1SCC(=O)NCC1CCCO1 (centres undefined)	none
CCOC(=O)Cn1c2c(c(=N)c3ccccc31)CCC2	none
Nn1c(SCC(=O)NCC2CCCO2)nnc1-c1ccc(OC(F)F)cc1 (centres undefined)	none (no result: KCNQ2 pot)
CCN1CCN(CCNC(=O)c2ccc(CS(=O)c3ccc(Br)cc3)o2)CC1 (centres undefined)	KCNQ2 pot 5.6
Cc1cccn2c(/C=N/OCc3ccc(F)cc3)c(-c3ccc(Cl)cc3)nc12	KCNQ2 inh -6.57
CCOC(=O)CC(=O)c1sc2c(c1N)c(=O)[nH]c(=O)n2-c1ccc(OC)cc1	none
Cc1cnc(C(=O)OCc2csc(CC(=O)Nc3ccccc3C)n2)cn1	none
CCOc1ccccc1OCC(=O)NCc1ccco1	none (no result: KCNQ2 pot)
Cc1ccccc1NC1=NC(=S)N(c2ccccc2)C12CCCCC2	KCNQ2 pot 5.5
O=C(c1ccco1)N1CCN(CCOCCOc2cccc3ccccc23)CC1	none
CCOC(=O)C(CCCOc1cccc(CC)c1)C(=O)OCC	none (no result: KCNQ2 pot)
COc1ccccc1CCC(=O)Nc1ncc(C)s1	none
COc1ccc(N(CC(=O)NC2CCCC2)C(=O)CCC(=O)Nc2nc(C)cs2)cc1OC	none
C(#Cc1ccccc1)CN1CCCCC1	KCNQ2 pot 6.3
O=C(C(Cc1ccccc1)n1cccc1)N1CCN(c2ccccc2)CC1 (centres undefined)	none (no result: KCNQ2 pot)
COCCn1c(-c2ccco2)csc1=Nc1cccnc1	none (no result: KCNQ2 pot)
Cc1cccc(N2CCN(C(=O)c3cc4c(=O)n(C)c5ccccc5c4n3C)CC2C)c1 (centres undefined)	KCNQ2 inh -6.1
CNCCC(Oc1ccc(C(F)(F)F)cc1)c1ccccc1 (centres undefined)	none (no result: KCNQ2 pot)
O=C(N/N=C/c1ccc(-c2ccc(Cl)c(C(=O)O)c2)o1)c1cc2c(ccc3ccccc32)o1	KCNQ2 pot 5.4
CN(CCOc1ccc(Cl)cc1)C(=O)c1cc(-c2ccco2)nc2ccccc12	KCNQ2 inh -13
CCn1ccnc1CN(C)Cc1cn(-c2cccc(C)c2)nc1-c1cccc(F)c1	none (no result: KCNQ2 pot)
CCOC(=O)C1CN(S(=O)(=O)c2cc(OC)ccc2OC)C1	none
C/C(=N\Nc1ccc(C(=O)O)cc1)c1ccc2c(c1)Nc1ccccc1S2	KCNQ2 pot 5.3
COc1ccc(C)cc1NCc1cccc(OC)c1OC	none (no result: KCNQ2 pot)
Cc1nn(-c2ccccc2)c2c1C(c1ccc(Cl)cc1)N(c1ccccc1)C(=O)N2 (centres undefined)	KCNQ2 inh -7.57
Cc1cc(C)nc(NCC(O)CNc2ccccc2C)n1 (centres undefined)	none

Compound activity from PubChem.
